Rows were chosen to be rich in hits. Some 4.2% of all compounds tested hit in one or more screens of this group.
GDH-TPI counter-1: GDH-TPI coupled enzyme inhibition counter-screen | actives 1.2% (n = 360,000) | inhibition, % at 4.8 µM | GDH-TPI coupled enzyme counterscreen, NADH absorbance | AID 588335; in the data active = inhibition above about 30%;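 note: 0% = DMSO wells and 100% = wells lacking the enzyme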
RecA intein inh: blocks M. tuberculosis RecA intein splicing | P9WHJ3 | cell-free RecA intein splicing, fluorescence | actives 0.75% (n = 290,000) | inhibition, % (no concentration beside the values); in the data active = inhibition above about 30%;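 note: 0% = vehicle wells and 100% = reference inhibitor control wells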
PrPC TRFRET: inhibitors of human cell surface prion protein PrPC; TR-FRET read-out; P04156; AID 720596; actives 0.43% (n = 370,000); inhibition, % at 13.8 µM; in the data active = inhibition above about 24%; note: 0% = median of the test wells and 100% = reference compound wells
FBA Mtb inh: inhibits M. tuberculosis FBA enzyme. P9WQA3. purified M. tuberculosis FBA, fluorescence read-out. inhibition, % at 1 µM. actives 2.3% (n = 360,000);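 note: 0% = vehicle and 100% = reference inhibitor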
Target sequence (P9WQA3 whole entry, looked up): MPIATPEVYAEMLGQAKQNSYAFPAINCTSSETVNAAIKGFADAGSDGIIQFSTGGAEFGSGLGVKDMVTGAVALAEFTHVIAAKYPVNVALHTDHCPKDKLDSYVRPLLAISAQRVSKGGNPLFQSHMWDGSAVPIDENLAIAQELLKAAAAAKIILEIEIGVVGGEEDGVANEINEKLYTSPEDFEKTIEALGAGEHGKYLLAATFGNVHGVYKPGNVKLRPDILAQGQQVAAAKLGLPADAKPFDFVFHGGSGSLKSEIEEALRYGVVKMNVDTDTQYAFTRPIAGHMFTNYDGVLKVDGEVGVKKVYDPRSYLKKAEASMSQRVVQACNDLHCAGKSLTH
BJeLR viability: kills HRASV12-expressing BJeLR cells; inhibition, % (no concentration beside the values); actives 0.17% (n = 300,000); AID 1554; BJeLR (HRASV12) viability, CellTiter-Glo ATP luminescence, 48 h; in the data active = inhibition above about 50%
Mtb FBA confirm: Mtb FBA inhibition, confirmed; shares compounds with FBA Mtb inh; purified M. tuberculosis FBA, fluorescence read-out; inhibition, % at 1 µM; actives 78% (n = 5,600); AID 651616;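 note: 0% = vehicle wells and 100% = reference inhibitor wells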
GDH-TPI counter-2: GDH-TPI inhibition counter-screen for FBA inhibitors; GDH-TPI coupled enzyme counterscreen, fluorescence; actives 81% (n = 5,600); inhibition, % at 1 µM; shares compounds with FBA Mtb inh; in the data active = inhibition above about 10%
An asterisk follows results filed as active. Cut-off read from the data, not from the text of the source, unless noted: active = inhibition above about 27%; inactive = the rest.

For CCCn1c(-c2cc(OC)c(OC)c(OC)c2)nc2c1c(=O)[nH]c(=O)n2Cc1ccccc1 the results were GDH-TPI counter-1 -4, RecA intein inh 5, PrPC TRFRET -1, FBA Mtb inh 41*, BJeLR viability 3, Mtb FBA confirm 12 and GDH-TPI counter-2 9.
Screening CC(C)(C)OC(=O)N1CCC(c2ccc[nH]2)(c2c[nH]c3ccccc23)CC1 returned PrPC TRFRET 5.
`Cc1c(-c2ccccc2)n(O)c(-c2ccc(N(C)C)cc2)[n+]1[O-]` gave GDH-TPI counter-1 15, PrPC TRFRET 7, FBA Mtb inh 57*, Mtb FBA confirm 126* and GDH-TPI counter-2 109*.
Screening O=C(c1cc(-c2cccs2)nc2ccccc12)N1CCN(S(=O)(=O)c2cccc(F)c2)CC1 returned GDH-TPI counter-1 15, RecA intein inh 1, PrPC TRFRET -2, FBA Mtb inh 38*, BJeLR viability 9, Mtb FBA confirm 123* and GDH-TPI counter-2 92*.
For COCCCNC(=O)c1cn(CCOC)c(=O)c2c1c1ccccc1n2C the results were GDH-TPI counter-1 11, RecA intein inh -2, PrPC TRFRET -3, FBA Mtb inh 37*, BJeLR viability 4, Mtb FBA confirm 90* and GDH-TPI counter-2 96*.
COc1ccc(-n2c(C)cc3cc(OC(C)=O)ccc32)cc1 was read as GDH-TPI counter-1 5, RecA intein inh 1, PrPC TRFRET -1, FBA Mtb inh 58*, BJeLR viability 7, Mtb FBA confirm 68* and GDH-TPI counter-2 49*.
`C=CCn1c(=N)c(C#N)cc2c(=O)n3ccccc3nc21` gave GDH-TPI counter-1 2, RecA intein inh inactive, PrPC TRFRET -32, FBA Mtb inh 51*, BJeLR viability -2, Mtb FBA confirm 128* and GDH-TPI counter-2 111*.
O=C1NC(=O)/C(=C\c2ccc(OCc3cccc(C(=O)O)c3)c(Cl)c2)N1 was read as GDH-TPI counter-1 21, RecA intein inh 5, PrPC TRFRET -6, FBA Mtb inh 2 and BJeLR viability 0.
`C(=C\c1ccco1)/C1=NN(c2ccccc2)C(c2ccco2)C1` (stereo unspecified) gave GDH-TPI counter-1 12, RecA intein inh -193, FBA Mtb inh 40*, BJeLR viability -6, Mtb FBA confirm active and GDH-TPI counter-2 active.
O=c1cc(-c2ccccc2)[nH]c2nc3ccccc3n12 was read as GDH-TPI counter-1 16, RecA intein inh -2, PrPC TRFRET 1, FBA Mtb inh 51*, BJeLR viability 9, Mtb FBA confirm active and GDH-TPI counter-2 active.
CCCNC(=O)c1c[nH]c2ccc(S(=O)(=O)N(C)c3ccc(OCC)cc3)cc2c1=O was read as RecA intein inh 3, PrPC TRFRET 2 and BJeLR viability 0.
COc1ccc2oc(C(=O)OCC(=O)N3CC(C)CC(C)C3)c(C)c2c1 (stereo unspecified) was read as GDH-TPI counter-1 9, RecA intein inh 0, PrPC TRFRET -3, FBA Mtb inh 31*, BJeLR viability -14, Mtb FBA confirm 57* and GDH-TPI counter-2 51*.
`Cc1cc(C)c2cc(C#N)c(N3CCCN(C(=S)NCCCN(C)C)CC3)nc2c1` gave GDH-TPI counter-1 7, RecA intein inh -23, PrPC TRFRET 2, FBA Mtb inh 7 and BJeLR viability 24.
Screening Cc1[nH]n(-c2cccc3ccccc23)c(=O)c1/C=N/NC(=O)c1cccc([N+](=O)[O-])c1 returned GDH-TPI counter-1 28, RecA intein inh 10, PrPC TRFRET 11, FBA Mtb inh -6 and BJeLR viability 6.
`CCCCN1C=C(C(=O)OC)C(c2ccccc2C(F)(F)F)C(C(=O)OC)=C1` gave GDH-TPI counter-1 3, RecA intein inh -35, PrPC TRFRET 6, FBA Mtb inh 14 and BJeLR viability 3.
COc1ccc(NC(=O)/C=C/c2ccc(S(=O)(=O)N3CCOCC3)cc2)cc1 was read as GDH-TPI counter-1 5, PrPC TRFRET -7 and FBA Mtb inh 1.
For Cc1csc2nc3ccccc3c(=O)n12 the results were GDH-TPI counter-1 13, RecA intein inh -1, PrPC TRFRET -3, FBA Mtb inh 39*, BJeLR viability 5, Mtb FBA confirm 67* and GDH-TPI counter-2 38*.
COc1ccc(-c2c(C(F)(F)F)[nH]n3c(=O)cc(-c4ccccc4)nc23)cc1 was read as GDH-TPI counter-1 0, RecA intein inh -11, PrPC TRFRET 6, FBA Mtb inh 39*, BJeLR viability 1, Mtb FBA confirm 88* and GDH-TPI counter-2 84*.
Screening CC1(C(=O)N(CC(=O)NC2CCCC2)C2CCCC2)CC(=O)N=C2C=CC=CN21 (stereo unspecified) returned GDH-TPI counter-1 25, RecA intein inh -3, PrPC TRFRET -4, FBA Mtb inh 110*, BJeLR viability 3, Mtb FBA confirm -1 and GDH-TPI counter-2 -5.
Screening CCN(CC)C(=O)CC[C@@H]1CC[C@]2(CCCN(Cc3cccnc3)C2)O1 returned PrPC TRFRET -5.
CC(=O)Nc1ccc(C2=NN(c3ccccc3)C(c3ccccc3)C2)cc1 (stereo unspecified) was read as GDH-TPI counter-1 6, RecA intein inh -6, PrPC TRFRET -4, FBA Mtb inh 105*, BJeLR viability -3, Mtb FBA confirm 42* and GDH-TPI counter-2 33*.
COC(=O)c1ccc(-c2ccc(CNCC(O)c3ccccc3)o2)cc1 (stereo unspecified) was read as GDH-TPI counter-1 14, RecA intein inh 6, PrPC TRFRET -1, FBA Mtb inh 36*, BJeLR viability 3, Mtb FBA confirm 126* and GDH-TPI counter-2 106*.
For CCCNC(=O)C[C@H]1CC[C@H]2[C@@H](COc3ccc(NC(=O)c4cncs4)cc3C(=O)N2C)O1 the results were PrPC TRFRET 1.
Screening c1ccc(-c2ccc(-c3ccccc3)[nH]2)cc1 returned GDH-TPI counter-1 18, PrPC TRFRET 0, FBA Mtb inh 64*, Mtb FBA confirm 178* and GDH-TPI counter-2 163*.
Screening CCC12CN3CCN(CC(C3)/C1=N/NC(N)=O)C2 returned GDH-TPI counter-1 -1, RecA intein inh -1, PrPC TRFRET 0, FBA Mtb inh -2 and BJeLR viability 2.
CCN(C(=O)COc1ccc2ccc(=O)oc2c1)C1CCCCC1 was read as GDH-TPI counter-1 8, PrPC TRFRET -6, FBA Mtb inh 35*, Mtb FBA confirm 72* and GDH-TPI counter-2 51*.
CCCCn1c(NC(=O)c2ccc(Br)o2)c(C(=O)OCC)c2nc3ccccc3nc21 was read as GDH-TPI counter-1 11, RecA intein inh -25, PrPC TRFRET -1, FBA Mtb inh 58*, Mtb FBA confirm active and GDH-TPI counter-2 179*.
For COc1ccccc1-c1c(C(F)(F)F)oc2c(CN(C)C)c(O)ccc2c1=O the results were GDH-TPI counter-1 14, RecA intein inh -6, PrPC TRFRET 2, FBA Mtb inh 3 and BJeLR viability -1.
